# Source: ChEMBL document CHEMBL4513216, “Probing the Open Global Health Chemical Diversity Library for Multistage-Active Starting Points for Next-Generation Antimalarials” (ACS Infect Dis, 2020)
# The campaign covered roughly 69,000 compounds. About 8,600 (12%) showed an effect of 50% or more. This is one part of a sample in which strong results are shown more often than they occur.
# Test system: Plasmodium berghei
# Test: Screen against P. berghei liver stage (PbLuc), transformed with Luciferase, at 10uM
# Assay type: functional, HepG2
# Details: tested at 10 uM
row,SMILES,INHIBITION [%]
1,CCOCCN1CCN(CC(O)c2ccc(C(F)(F)F)cc2)CC1 (stereo not given),24
2,O=C(CNC(=O)c1ccc(Cl)cc1)Nc1nccs1,14.5
3,Cc1cccc(CN2C(=O)CCC23CCN(C(=O)NC(C)C)CC3)n1,-40.5
4,O=C(NCc1cccnc1)C1=NOC2(CCCN(CCO)C2)C1 (stereo not given),60.1
5,CC(C)N(Cc1ccccn1)C(=O)CN(C)C(=O)c1cccs1,12.3
6,Cc1ccc(-n2ncc(C(=O)NC3CC(C)(C)NC(C)(C)C3)c2N)cc1,-21.1
7,O=C(c1ccco1)N1C[C@@H]2CN(c3ccccn3)C[C@@H]2C1,5.04
8,CNC(=O)CS(=O)(=O)Cc1ccc(OC)c(F)c1,52.2
9,Cc1c[nH]nc1C1CCN(C(=O)C2CCC2)CC1,-14.2
10,COCCCC(=O)N1CCC(Nc2cccnn2)CC1,31.9
11,CCc1cc(N(C)Cc2ccncn2)n2nc(C)c(C)c2n1,42.3
12,Cc1cn(Cc2ccc(F)c(F)c2)nc1N,70.8
13,CSCC(=O)N[C@H]1CC[C@H](Nc2nccc(-c3cccnc3)n2)C1,49.7
14,O=C(c1ccc2c(c1)OCCCO2)N1CCCC(n2ccnc2)C1 (stereo not given),42
15,CCOCC1CN(Cc2ccco2)Cc2nccn2C1 (stereo not given),10.7
16,CC(C)NC(=O)c1nc(Cn2c(C(F)(F)F)nc3ccccc32)no1,43.9
17,CC(=O)c1ccc(S(=O)(=O)N2CCOC(Cn3ccnc3)C2)cc1 (stereo not given),30.4
18,Cc1ccc2nc(C3CCCN(Cc4ccccc4)C3)nc(O)c2c1 (stereo not given),30.8
19,O=C(Cc1ccccn1)N1CCc2ncnc(NC3CCC3)c2CC1,38.5
20,O=C(NCc1ccncc1)c1ccc(Cl)cc1F,-3.95
21,Cn1cc(-c2nnn3c2COC(CNCc2ccncc2)C3)cn1 (stereo not given),39.3
22,Cc1csc(NC(=O)c2cnc(C3CCCN3)cn2)n1 (stereo not given),80.9
23,CNC(=O)N1CCCCC1CCNS(C)(=O)=O (stereo not given),-2.48
24,Cc1cc(C(=O)N2CCn3cc(CN4CCCC4)nc3C2)no1,13.6

row,SMILES,INHIBITION [%]
1,Cc1occc1C(=O)N1C[C@@H]2CCCO[C@@H]2[C@H](NC(=O)CC2CC2)C1,62.9
2,CCCc1nc(C(=O)NCCN2CCC(c3ccccc3C)C2)cs1 (stereo not given),85.1
3,O=c1ccc2c([nH]1)CCC(NS(=O)(=O)C1CC1)C2 (stereo not given),32.5
4,COCc1nc2cc(NCc3cc[nH]n3)ccc2o1,67.1
5,Cc1ccoc1C(=O)N1CC[C@H]2C[C@H](c3nnc(C4CC4)o3)O[C@@H]2C1,54.8
6,O=C(Nc1nc2c(s1)CN(S(=O)(=O)C1CC1)CC2)c1cccc(Cl)c1,26
7,CC(=O)N1CCCN(C(C(=O)O)c2ccccc2OC(F)(F)F)CC1 (stereo not given),15.2
8,CNCC(=O)N1CCCC(c2nccnc2Oc2cccc(F)c2)C1 (stereo not given),49.5
9,COc1ccc(CN2CCn3cccc3C2C)cc1F (stereo not given),59.4
10,Cc1cccc(-c2noc(CN3CCc4c(ncn4C4CC4)C3)n2)c1,18.3
11,Cc1nn(C)c(C)c1C(=O)N1CCN(C(=O)CC2CCCCC2)CC1,39.4
12,COc1ccc(-c2nccc(C3CCCN3C)n2)cc1 (stereo not given),16.5
13,CSCCCN1C[C@H](NC(=O)c2ccc(C#N)nc2)[C@@H](C2CC2)C1,27.4
14,Cc1csc2ncc(-c3ccnc(NC4CCOCC4)n3)c(=O)n12,-9.27
15,O=C(c1ccnnc1)N1CCC2(CC1)CN(c1ccccn1)CCO2,33.4
16,CC(C)NC(=O)NC[C@H]1OC[C@@H](NCc2cccs2)[C@@H]1O,-13.4
17,CCc1cc(CN(C)C(=O)CN2CC3(CCNCC3)OC2=O)on1,44.2
18,COCC(=O)N1CCC(Nc2ccnc3ccc(Cl)cc23)CC1,-56.3
19,Cn1ccnc1CN1CCCC(Cc2ccnc3ccncc23)CC1 (stereo not given),29.3
20,CN(C)c1cc(CNc2ccc(S(=O)(=O)C(C)(C)C)nc2)ccn1,-1.35
21,O=C(c1ccco1)N1CCC2(CCC(=O)N2Cc2cccc(F)c2)CC1,-4.27
22,Cc1nnc(NC(=O)CN(C)C2CCCN(c3cccnn3)C2)s1 (stereo not given),12.7
23,Cc1ccc(CN2CCC[C@@H]3CN(C(=O)c4ccco4)C[C@@H]32)s1,-2.25
24,Cc1nncn1CCNC(=O)C(C)(C)c1cccc(C(F)(F)F)c1,-0.758

row,SMILES,INHIBITION [%]
1,Nc1cccnc1N1CCCCCC1,-12.1
2,Cn1cc(C(=O)NCC2CCN(C(=O)NC3CC3)CC2)cn1,-16
3,Cc1cc(C(=O)N2CCCC(C)C2)ccc1NCC(=O)N1CCOCC1 (stereo not given),-47.6
4,CN(C)[C@@H]1CCN(c2ncccn2)[C@H]1Cc1ccncc1,26.8
5,N#Cc1cccc(CNCCC(=O)N2CCc3sccc3C2)c1,68.3
6,Cn1c(C(=O)N(CC(N)=O)C2CCCC2)cc(Cl)c1Cl,-25.6
7,COc1ccccc1C(=O)N(C)C1CCN(c2ccccn2)CC1,19.5
8,CN(Cc1ccc2c(c1)OCCO2)Cc1nc2c(cnn2C)c(=O)[nH]1,59.4
9,CCCc1cc(C(=O)N[C@H](C)[C@@H](O)c2ccc(O)cc2)n(C)n1,20.3
10,O=C(COc1cccc(F)c1)N1CCCCC1c1ccn2ccnc2n1 (stereo not given),1.11
11,COc1cccc(CC2CCCN2CC(N)=O)c1 (stereo not given),35
12,COc1ncccc1CNC1CCc2c(ccc(=O)n2CC2CC2)C1 (stereo not given),55.7
13,Cc1c(C2CCCN(C(=O)c3cccnc3)C2)n2c(nc1=O)CCC2 (stereo not given),-73.1
14,O=C1NCCN1C1CCCN(Cc2nnc(-c3ccc(F)cc3)o2)C1 (stereo not given),20.1
15,Cc1cc(Nc2cnccn2)cc(C2CCCN2)n1 (stereo not given),21.7
16,COCCC1COC2(CCN(C(C)=O)CC2)C1 (stereo not given),20.1
17,Cc1cc(N2CCOCC2)ccc1NC(C)c1nc(C(C)(C)C)no1 (stereo not given),14.9
18,CCc1nc2n(n1)CC(NCc1cnn(Cc3ccccc3)c1)CC2 (stereo not given),-2.19
19,CN(C)c1nccnc1C1CCCN(c2cnccn2)C1 (stereo not given),7.75
20,COc1cccc2c1ccn2CCNC(=O)CCNc1ncccn1,38.5
21,CC(C)NC(=O)N1CCC2(CCC(=O)N2CCN(C)C)CC1,60.5
22,CNC(=O)CNC(=O)NCc1cc2c(s1)CCC(C)(C)C2,26.1
